# Test results taken from PubChem BioAssay (Tox21).
# Inconclusive results are not listed. Where a call stands in place of a potency, no number is given. Active and inactive are the calls of the source. Unless noted, calls come from the whole dose curve; as a rule, active = well fitted curve in the direction sought with a large enough effect in the repeat runs; inconclusive = weak or mixed curves; inactive = no such curve, though single readings can be large; an effect the other way counts as inactive or inconclusive.
# Tests used:
# [1] = qHTS assay to identify small molecule agonists of the RXR signaling pathway - cell viability counter screen (AID 1159529); note: nearly all actives have a fitted effect of over 50% in size; note: potency is the fitted concentration of half-maximal effect
# Method in brief: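 In this parallel viability measure, GeneBLAzer RXR-alpha HEK 293T cells (2% charcoal-stripped FBS) were given a 5 hr preincubation, treated with compounds 16 hr at 37 C, and read by CellTiter-Glo luminescence.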
# [2] = qHTS assay to identify small molecule antagonists of the retinoid acid receptor (RAR) signaling pathway - cell viability counter screen (AID 1159551); note: nearly all actives have a fitted effect of over 35% in size
# Method in brief: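 Cells (C3RL4) are plated, incubated overnight, dosed with compound in DMSO, then given retinol at 1 uM final. After 6 h at 37 C, CellTiter-Glo is added and luminescence read following 30 min at room temperature.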
# [3] = qHTS assay to identify small molecule antagonists of the retinoic acid receptor (RAR) signaling pathway (AID 1159552; note: nearly all actives have a fitted effect of over 50% in size)
# Method in brief: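 C3RL4 RARE-luc cells, overnight plating; retinol 1 uM final added right after compound; 6 hr 37 C; luciferase read at 30 min RT.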
# [4] = qHTS assay to identify small molecule agonists of the retinoic acid receptor (RAR) signaling pathway (AID 1159553); details: C3RL4 RARE luciferase reporter, agonist, 6 h; activation: at 73.3 µM (top of the series) unless noted
# Method in brief: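 Seed C3RL4 reporter cells at 1,000 per well and incubate overnight at 37 C. Add compounds in DMSO, incubate 6 hr. Add luciferase reagent, wait 30 min at room temperature, read luminescence.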
# [5] = qHTS assay to identify small molecule antagonists of the estrogen related receptor (ERR) signaling pathway from Tox21 library - cell viability counter screen (AID 1224834); note: nearly all actives have a fitted effect of over 30% in size
# Method in brief: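 ERR cells, 2,000/well; 6 h settle at 37 C/5% CO2; pin-tool compound transfer in DMSO; 17.5 h at 37 C; CellTiter-Fluor, 30 min; fluorescence intensity.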
# [6] = target: Luciferin 4-monooxygenase (Photinus pyralis) (UniProt P08659); experiment: qHTS assay to identify small molecule inhibitors of firefly luciferase (AID 1224835); note: nearly all actives have a fitted effect of over 25% in size; note: potency is the fitted concentration of half-maximal effect
# Method in brief: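 Biochemical qHTS: compounds run as interplate titrations against purified firefly enzyme, with D-luciferin and ATP each at its KM concentration. Light output recorded by CCD imaging.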
# [7] = qHTS assay to identify small molecule agonists of the constitutive androstane receptor (CAR) signaling pathway - cell viability counter screen (AID 1224836); note: nearly all actives have a fitted effect of over 45% in size
# Method in brief: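 Using CellTiter-Fluor, viability of HepG2 cells harbouring hCAR and CYP2B6-2.2kb was measured following 23 h incubation with a 15-concentration compound series plus PK11195 (0.75 uM final).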
# [8] = qHTS assay to identify small molecule antagonists of the constitutive androstane receptor (CAR) signaling pathway - cell viability counter screen (AID 1224837); note: nearly all actives have a fitted effect of over 45% in size
# Method in brief: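 Viability was measured with CellTiter-Fluor in a HepG2 line carrying stably transfected hCAR and a CYP2B6-2.2kb construct. Cells were exposed for 23 hr at 37 C to 15 compound concentrations with 50 nM CITCO as agonist.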
# [9] = target: Nuclear receptor subfamily 1 group I member 3 (Homo sapiens) (UniProt Q14994); experiment: qHTS assay to identify small molecule antagonists of the constitutive androstane receptor (CAR) signaling pathway (AID 1224838);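 note: HepG2 cells stably expressing hCAR with CYP2B6 luciferase reporter stimulated by CITCO; nearly all actives have a fitted effect of over 40% in size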
# Method in brief: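 Antagonist mode used CITCO at a final 50 nM to activate CAR in human hepatoma HepG2 cells carrying stable hCAR and a 2.2 kb CYP2B6 promoter-luciferase construct. Compounds were tested at 15 concentrations over 24 h, with luminescence as the end point.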
# [10] = target: Nuclear receptor subfamily 1 group I member 3 (Homo sapiens) (UniProt Q14994); experiment: qHTS assay to identify small molecule agonists of the constitutive androstane receptor (CAR) signaling pathway (AID 1224839); note: nearly all actives have a fitted effect of over 15% in size; note: potency is the fitted concentration of half-maximal effect
# Method in brief: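 Double-stable HepG2 cells (hCAR, CYP2B6-2.2kb) seeded 4 h before compound addition. Exposure 24 h with 0.75 uM PK11195 final. Luciferase detected by ONE-Glo.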
# [11] = qHTS assay to identify small molecule antagonists of the estrogen related receptor signaling pathway with the pleiotropic PPARgamma coactivator (PGC) from Tox21 10K library - cell viability counter screen (AID 1224840; active = well fitted cell-killing curve with a large enough effect in the repeat runs, not every such curve was filed as active; note: nearly all actives have a fitted effect of over 40% in size)
# Method in brief: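 Multiplexed viability counter screen in the PGC/ERR cell line: cells treated with DMSO-dissolved compounds for 17.5 hours at 37 C, then viability measured as CellTiter-Fluor fluorescence.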
# [12] = qHTS assay to identify small molecule antagonists of the estrogen related receptor signaling pathway with the pleiotropic PPARgamma coactivator (PGC) from Tox21 10K library (AID 1224841; call rule not given here; note: actives are mostly falling curves and most rising ones were filed inactive; nearly all actives have a fitted effect of over 50% in size)
# Method in brief: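 Steps: plate 2,000 PGC/ERR cells per well; incubate 6 h at 37 C with 5% CO2; transfer compounds from DMSO stocks by pin tool; incubate 18 h at 37 C; add One-Glo; measure luminescence 30 min later.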
# [13] = qHTS assay to identify small molecule agonists of the estrogen related receptor signaling pathway with the pleiotropic PPARgamma coactivator (PGC) from Tox21 10K library (AID 1224842); note: nearly all actives have a fitted effect of over 15% in size
# Method in brief: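 PGC/ERR reporter cell line, 2,000 cells per well, incubated 6 h at 37 C before 23 nL compound in DMSO was added. After 18 h at 37 C, One-Glo luminescence read following 30 min at room temperature.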
# [14] = target: Thyrotropin receptor (Homo sapiens) (UniProt P16473); experiment: qHTS assay to identify small molecule agonists of the thyroid stimulating hormone receptor (TSHR) signaling pathway (AID 1224843; calls by dose curve; note: nearly all actives have a fitted effect of over 45% in size)
# Method in brief: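 Agonist-mode screen: TSHR HEK293 cells received test chemicals for half an hour at room temperature, then HTRF cAMP detection reagents for one hour prior to fluorescence measurement. Each chemical ran as a 15-concentration series, triplicated.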
# [15] = qHTS assay to identify small molecule antagonists of the estrogen related receptor (ERR) signaling pathway - cell viability counter screen (AID 1224818)
# Method in brief: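 ERR cells, 2,000/well; 6 h settle at 37 C/5% CO2; compound pin transfer (DMSO); 17.5 h at 37 C; CellTiter-Fluor, 30 min, fluorescence read.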
# [16] = qHTS assay to identify small molecule antagonists of the estrogen related receptor (ERR) signaling pathway (AID 1224819;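 note: luminescence from an ERR-driven luciferase reporter measured with One-Glo reagent; nearly all actives have a fitted effect of over 50% in size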)
# Method in brief: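 qHTS in ERR cells, 2,000/well, 1536 format. Cpd (DMSO) added after 6 h settle, 18 h 37 C. One-Glo luminescence, 30 min RT.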
# [17] = qHTS assay to identify small molecule agonists of the estrogen related receptor (ERR) signaling pathway (AID 1224820)
# Method in brief: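 An ERR cell line provided by NTP was seeded at 2,000 cells per well and allowed to settle for 6 h before compounds in DMSO were added. After 18 h at 37 C, luciferase activity was measured by One-Glo luminescence.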
# [18] = system: estrogen-related receptor alpha (ERRalpha) with PGC-1alpha coactivator, human; experiment: qHTS assay to identify small molecule antagonists of the estrogen related receptor signaling pathway with the pleiotropic PPARgamma coactivator (PGC) (AID 1224821; calls by dose curve)
# Method in brief: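 A PGC/ERR cell line supplied by NTP is seeded, allowed 6 h at 37 C, and treated with test compounds in DMSO for 18 h. Signal is then measured as luciferase luminescence using One-Glo.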
# [19] = qHTS assay to identify small molecule antagonists of the estrogen related receptor signaling pathway with the pleiotropic PPARgamma coactivator (PGC) cell viability counter screen (AID 1224822;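 note: viability read after 17.5 h compound exposure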)
# Method in brief: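 Multiplexed viability counter screen run in PGC/ERR cells treated with compounds for 17.5 h at 37 C; live-cell protease signal measured by CellTiter-Fluor fluorescence.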
# [20] = qHTS assay to identify small molecule agonists of the estrogen related receptor signaling pathway with the pleiotropic PPARgamma coactivator (PGC) (AID 1224823)
# Method in brief: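 Compounds dissolved in DMSO are added by pin tool to PGC/ERR cells that have settled for 6 h, and incubation continues 18 h at 37 C. Reporter output is measured as One-Glo luminescence.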
# Luciferin 4-monooxygenase (Photinus pyralis), sequence (P08659 whole entry, looked up): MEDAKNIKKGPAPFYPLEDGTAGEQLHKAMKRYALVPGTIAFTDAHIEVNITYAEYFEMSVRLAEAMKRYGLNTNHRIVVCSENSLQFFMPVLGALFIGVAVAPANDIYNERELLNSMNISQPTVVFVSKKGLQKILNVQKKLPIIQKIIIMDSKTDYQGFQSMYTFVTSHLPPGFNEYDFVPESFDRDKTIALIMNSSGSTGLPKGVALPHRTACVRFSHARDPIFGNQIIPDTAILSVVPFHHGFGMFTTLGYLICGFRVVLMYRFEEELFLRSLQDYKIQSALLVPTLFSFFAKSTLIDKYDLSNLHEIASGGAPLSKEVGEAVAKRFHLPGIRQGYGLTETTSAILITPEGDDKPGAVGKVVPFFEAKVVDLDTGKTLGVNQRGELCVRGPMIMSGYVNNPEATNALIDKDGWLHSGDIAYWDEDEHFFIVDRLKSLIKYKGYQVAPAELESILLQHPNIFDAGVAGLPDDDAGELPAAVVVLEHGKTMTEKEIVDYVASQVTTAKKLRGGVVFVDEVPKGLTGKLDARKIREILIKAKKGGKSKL
# Thyrotropin receptor (Homo sapiens), sequence (P16473 whole entry, looked up): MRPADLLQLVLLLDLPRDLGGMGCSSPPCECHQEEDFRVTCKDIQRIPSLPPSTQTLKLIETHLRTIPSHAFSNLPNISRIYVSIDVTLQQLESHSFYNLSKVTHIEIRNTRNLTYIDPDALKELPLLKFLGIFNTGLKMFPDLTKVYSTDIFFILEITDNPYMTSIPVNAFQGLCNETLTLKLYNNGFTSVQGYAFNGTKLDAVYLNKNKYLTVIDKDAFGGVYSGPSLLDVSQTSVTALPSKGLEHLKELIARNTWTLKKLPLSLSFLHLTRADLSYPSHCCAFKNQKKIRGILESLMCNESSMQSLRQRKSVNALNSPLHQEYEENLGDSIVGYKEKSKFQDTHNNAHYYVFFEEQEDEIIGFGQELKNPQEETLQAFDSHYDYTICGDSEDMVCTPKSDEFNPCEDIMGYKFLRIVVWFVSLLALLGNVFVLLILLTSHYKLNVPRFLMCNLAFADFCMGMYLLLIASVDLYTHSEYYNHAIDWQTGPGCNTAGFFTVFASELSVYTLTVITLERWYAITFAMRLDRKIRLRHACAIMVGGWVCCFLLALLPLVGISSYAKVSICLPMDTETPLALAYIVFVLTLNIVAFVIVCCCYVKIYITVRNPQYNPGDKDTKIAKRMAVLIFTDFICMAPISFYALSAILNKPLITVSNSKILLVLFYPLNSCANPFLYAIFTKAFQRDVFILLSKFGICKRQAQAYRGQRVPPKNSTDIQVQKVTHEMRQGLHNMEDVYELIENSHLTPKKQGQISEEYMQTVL
# Nuclear receptor subfamily 1 group I member 3 (Homo sapiens), sequence (Q14994 whole entry, looked up): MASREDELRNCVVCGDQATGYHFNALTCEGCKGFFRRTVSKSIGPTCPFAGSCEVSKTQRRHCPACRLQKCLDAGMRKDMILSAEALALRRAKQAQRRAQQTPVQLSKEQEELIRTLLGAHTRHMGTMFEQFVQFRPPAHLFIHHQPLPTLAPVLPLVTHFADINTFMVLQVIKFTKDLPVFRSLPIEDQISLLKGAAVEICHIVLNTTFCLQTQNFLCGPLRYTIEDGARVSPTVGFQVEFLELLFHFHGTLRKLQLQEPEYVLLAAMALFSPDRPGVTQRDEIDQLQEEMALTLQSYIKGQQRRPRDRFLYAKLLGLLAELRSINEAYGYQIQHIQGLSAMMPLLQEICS
Structure (SMILES),Potency [1],Potency [2],Potency [3],Potency [4],Potency [5],Potency [6],Potency [7],Potency [8],Potency [9],Potency [10],Potency [11],Potency [12],Potency [13],Potency [14],outcome [15],Potency [16],outcome [17],Potency [18],Potency [19],outcome [20]
CCCCCCC1CCCC(=O)O1 (stereo not drawn),inactive,inactive,inactive,inactive,inactive,inactive,inactive,inactive,inactive,inactive,inactive,inactive,inactive,inactive,–,–,–,–,–,–
Cc1c(C)c([N+](=O)[O-])c(C(C)(C)C)c([N+](=O)[O-])c1C,43.6 µM (active),inactive,inactive,inactive,inactive,inactive,inactive,inactive,inactive,27.3 µM (active),inactive,inactive,inactive,–,–,–,–,–,–,–
CC1(C)CCC[C@]2(C)[C@H]3CCO[C@]3(C)CC[C@@H]12,inactive,inactive,inactive,inactive,inactive,inactive,inactive,inactive,inactive,inactive,inactive,inactive,inactive,inactive,–,–,–,–,–,–
C=CC(=O)OCCOC(=O)C=C,inactive,inactive,inactive,inactive,inactive,inactive,inactive,inactive,inactive,inactive,inactive,–,–,inactive,–,–,–,–,–,–
CN1CCN2c3ccccc3Cc3ccccc3C2C1 (stereo not drawn),inactive,inactive,inactive,inactive,inactive,inactive,inactive,inactive,inactive,–,inactive,inactive,–,inactive,inactive,inactive,inactive,inactive,inactive,inactive
O=C(O)c1cc(=O)c2ccccc2o1,inactive,inactive,inactive,inactive,inactive,inactive,inactive,inactive,inactive,inactive,inactive,inactive,–,inactive,–,–,–,–,–,–
OC/C=C/CO,inactive,inactive,inactive,inactive,inactive,inactive,inactive,inactive,inactive,inactive,inactive,–,–,inactive,–,–,–,–,–,–
Cc1cc(C)c(/C=C2\C(=O)Nc3ccccc32)[nH]1,inactive,inactive,inactive,inactive,inactive,–,inactive,inactive,–,–,inactive,inactive,inactive,inactive,inactive,inactive,inactive,inactive,inactive,inactive
C#Cc1ccc(-c2ccccc2F)cc1,inactive,inactive,inactive,inactive,inactive,30.9 µM (active),inactive,inactive,inactive,inactive,inactive,–,–,–,–,–,–,–,–,–
CCCC(=O)OCCc1ccccc1,inactive,inactive,inactive,inactive,inactive,79.6 µM (active),inactive,inactive,inactive,inactive,inactive,–,–,inactive,–,–,–,–,–,–
CCc1ccc(Br)cc1,inactive,inactive,inactive,inactive,inactive,inactive,inactive,inactive,inactive,inactive,inactive,inactive,inactive,inactive,–,–,–,–,–,–
COc1cc(C)ccc1O,inactive,inactive,inactive,inactive,inactive,inactive,inactive,inactive,inactive,inactive,inactive,inactive,inactive,inactive,–,–,–,–,–,–
CCN(CCN)c1cccc(C)c1,inactive,inactive,inactive,inactive,inactive,inactive,inactive,inactive,inactive,inactive,inactive,inactive,inactive,inactive,–,–,–,–,–,–
Nc1nc2c(ncn2COCCO)c(=O)[nH]1,inactive,inactive,inactive,inactive,inactive,inactive,inactive,–,–,–,inactive,inactive,–,inactive,inactive,inactive,inactive,inactive,inactive,inactive
ClCCl,inactive,inactive,inactive,inactive,inactive,inactive,inactive,inactive,inactive,inactive,inactive,–,–,–,–,–,–,–,–,–
O=C(O)c1ccc2cc(C(=O)O)ccc2c1,inactive,inactive,inactive,inactive,inactive,inactive,inactive,inactive,inactive,inactive,inactive,–,–,inactive,–,–,–,–,–,–
CC(=O)OCC=C(C)C,inactive,inactive,inactive,inactive,inactive,inactive,inactive,inactive,inactive,inactive,inactive,–,–,inactive,–,–,–,–,–,–
CC(C)CCCCCOC(=O)CCS,inactive,inactive,inactive,inactive,inactive,inactive,inactive,inactive,inactive,inactive,inactive,inactive,inactive,inactive,–,–,–,–,–,–
